Consider 46 compounds from PubChem BioAssay AID1851 (National Center for Advancing Translational Sciences (NCATS), 2009).

In all, about 16,000 compounds went through this assay and about 4,000 (25%) were called active. Another 26% or so got no clear call; they are omitted. Not all results are given here. A number with no mark means an inactive call. The call rests on the fitted dose curve; in most records, active means well fitted curve in the direction sought with a large enough effect; inconclusive means small, poorly fitted or top-dose-only effect, or effect the other way; inactive means no such curve, though single readings can be large or run the other way.
On the % scale 0 is the no-effect control and ±100 the full control effect.

This assay deals with Cytochrome P450 2C9 (Homo sapiens) (UniProt P11712). Description: Cytochrome panel assay with activity outcomes. Conditions: recombinant CYP, pro-luciferin dealkylation, luminescence, p450-cyp2c9; series mostly up to 57.1 µM; activity, negative = inhibition: at the top concentration.
Chain of Cytochrome P450 2C9 (Homo sapiens) (P11712 whole entry, looked up): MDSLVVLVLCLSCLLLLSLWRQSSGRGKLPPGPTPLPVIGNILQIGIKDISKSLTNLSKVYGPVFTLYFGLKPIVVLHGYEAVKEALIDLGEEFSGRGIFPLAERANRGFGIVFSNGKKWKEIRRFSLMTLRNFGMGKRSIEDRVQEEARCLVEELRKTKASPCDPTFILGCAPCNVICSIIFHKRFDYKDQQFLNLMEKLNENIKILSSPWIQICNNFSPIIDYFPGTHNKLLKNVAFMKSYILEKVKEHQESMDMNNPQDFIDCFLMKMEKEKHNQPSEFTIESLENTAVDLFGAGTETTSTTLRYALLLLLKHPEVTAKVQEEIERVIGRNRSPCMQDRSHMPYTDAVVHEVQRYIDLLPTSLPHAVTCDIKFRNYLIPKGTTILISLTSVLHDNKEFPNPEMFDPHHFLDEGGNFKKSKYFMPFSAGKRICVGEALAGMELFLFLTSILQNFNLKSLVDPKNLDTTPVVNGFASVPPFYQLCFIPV
With `CC(C)COc1ccc(C2(C#N)CC[N+](C)(C)CC2)cc1`, the “activity, negative = inhibition” value is 11.5%.
In the case of `CCCCCC[C@H]1C(=O)O[C@H](C)[C@H](NC(=O)c2cccc(NC=O)c2O)C(=O)O[C@@H](C)[C@H]1OC(=O)CC(C)C`, the “activity, negative = inhibition” value was -45.8% [at 25.6 µM].
As to `CSC([N-]/N=C/c1cccc(C)n1)=[S]=[Cu].CS[C@H]([S-])[N-]/N=C/c1cccc(C)n1`, the AC50 (as a rule, the concentration at which the activity in the assay is half-maximal) is 0.251 µM (active).
Take `C[C@@H](Cc1cccc(C(F)(F)F)c1)NCCCc1ccccc1`: the “activity, negative = inhibition” value was -1.99%.
As to `NC(N)=NCCN=C(N)N`, the “activity, negative = inhibition” value was 3.96% [at 11.4 µM].
Turning to `O=C(c1ccccc1)[C@H]1[C@H](c2ccccc2[N+](=O)[O-])N1C1CCCCC1` (stereo partly specified), the activity, negative = inhibition is -9.93% [at 11.4 µM].
As for `Cc1ccccc1-c1nc(CS(=O)CC(=O)N2CCC3(CC2)OCCO3)c(C)o1` (stereo unspecified), the concentration at half-maximal activity (AC50) is 5.01 µM (active).
In the case of `N#CCCCC[N+]12CN3CN(CN(C3)C1)C2`, the activity, negative = inhibition is 6.4% [at 11.4 µM].
For the compound `C[N+]1(C)CCO[C@@](O)(c2ccc(-c3ccc([C@]4(O)C[N+](C)(C)CCO4)cc3)cc2)C1`, the “activity, negative = inhibition” value is -5.58%.
In the case of `CC1=C(CC[C@H](C)CO)O[C@@H]2C[C@@H]3[C@H]4CC[C@H]5C[C@@H](O)CC[C@]5(C)[C@@H]4CC(=O)[C@@]3(C)[C@@H]12`, the activity, negative = inhibition is -6.29% [at 11.4 µM].
Take `CCc1cc2c(nc1CC)CCN(CC/C(C)=N/OC)C2`: the “activity, negative = inhibition” value was 7.8% [at 11.4 µM].
Take `C=CCN1C[C@H](C)N([C@H](c2ccc(C(=O)N(CC)CC)cc2)c2cccc(O)c2)C[C@H]1C`: the AC50 was 3.98 µM (active).
Take `CCCCCCCCC(=O)NCc1ccc(O)c(OC)c1`: the AC50 is 3.16 µM (active).
Take `CCOCCN1CCC(OC(C)=O)C(C)C1` (stereo unspecified): the “activity, negative = inhibition” value is -4.11%.
For the compound `N[C@H](Cn1ccc(=O)[nH]c1=O)C(=O)O`, the activity, negative = inhibition entry is “inactive”.
The same measure, in the same setting: in the case of `O=C(C[n+]1ccc2ccccc2c1)c1ccc2ccc3ccccc3c2c1` it was 16.4% [at 11.4 µM].
Take `CN1C(=O)COc2c(C(=O)N[C@@H]3CN4CCC3CC4)cc(Cl)cc21`: the activity, negative = inhibition result is “inactive”.
As for `COc1ccccc1CN1CC[C@@]2(CCCN(C(=O)Oc3ccccc3)C2)C1`, the “activity, negative = inhibition” value is -9.71%.
In the case of `CCCCN1C(=O)C(C2c3ccccc3C(=O)N2Cc2ccccc2)C(=O)NC1=S` (stereo unspecified), the AC50 is 2 µM (active).
Consider `O=C(O)CS(=O)(=O)C(c1ccccc1)c1ccccc1`, for which the activity, negative = inhibition was -12.7% [at 11.4 µM].
For `COc1ccc(CNC(=O)/C=C\c2ccc3[nH]cc(CCN(C)C)c3c2)cc1`, the “activity, negative = inhibition” value is 12.7%.
Same read-out and setting: in the case of `c1cc(CN2CC3(CCNCC3)C2)ccn1` it was “inactive”; in that of `N[C@H](Cc1ccc2oc3cc(=O)c4ccccc4c-3nc2c1)C(=O)O`, -13.7% [at 11.4 µM].
For `C=CCN1C[C@@H](C)N([C@H](c2ccc(C(=O)N(CC)CC)cc2)c2cccc(OC)c2)C[C@H]1C`, the “activity, negative = inhibition” value is -9.55%.
`CCCCN1C(=O)/C(=C\c2ccco2)C(=O)N(CCc2ccccc2)C1=O`: the AC50 was 7.94 µM (active).
As to `O=c1c2ccccc2nc(N2CCCC2)n1-c1ccc(Cl)cc1`, the AC50 is 14.1 µM (active).
For `Clc1cccc(N2CCNCC2)c1`, the “activity, negative = inhibition” value was 8.01%.
On the same count and under the same terms, in the case of `C[C@H](CN(C)C)C(C#N)(c1ccccc1)c1ccccc1` it was -0.348% [at 11.4 µM]; in that of `C[C@@H](C(=O)OC1C[C@H]2CC[C@@H](C1)N2C)c1ccc(Br)cc1` (stereo partly specified), 2%; in that of `CC(=O)O[C@H]1CC[C@@]2(C)[C@@H](CC[C@H]3[C@H]2CC(=O)[C@@]2(C)[C@@H]3C[C@H]3CC(C)=CC(=O)[C@H]32)C1`, -10.2% [at 11.4 µM].
Turning to `C=CCN1C[C@H](C)N([C@H](c2ccc(C(=O)N(CC)CC)cc2)c2cccc(OC)c2)C[C@H]1C`, the “activity, negative = inhibition” value was -11.6%.
`O=c1cc(-c2ccc(O)c(O)c2)oc2cc(O)cc(O)c12`: the activity, negative = inhibition entry was “inactive”.
Same read-out and setting: the same measure for `COC(=O)[C@H]1[C@@H](c2ccccc2)[C@@]2(c3ccccc3)Oc3ccccc3[C@@]1(O)[C@@H]2O`: -12.5% [at 11.4 µM]; for `CN1CC[C@@]2(CCCN(C(=O)c3ccco3)C2)C1`: 5.65%.
As to `COc1ccc(C[C@@H](N)c2ccc(OC)cc2)cc1`, the “activity, negative = inhibition” value was -15.8% [at 11.4 µM].
On to `CC1=CC(=O)C2=C(C)C[C@@H](O)[C@@H]3[C@@H](OC(=O)[C@H]3C)[C@H]12`, for which the activity, negative = inhibition is -8.01% [at 25.6 µM].
Turning to `Nc1ncnc2c1ncn2[C@@H]1O[C@@H](COP(=O)(O)CP(=O)(O)OP(=O)(O)O)[C@H](O)[C@@H]1O`, the “activity, negative = inhibition” value was -0.747%.
Regarding `CCC(CC)C(=O)NC1CCSC1=O` (stereo unspecified), the “activity, negative = inhibition” value is -18.2%.
In the case of `CC[N+](CC)(CCCNC1=CC(=O)C(NCCC[N+](CC)(CC)Cc2ccccc2)=CC1=O)Cc1ccccc1`, the “activity, negative = inhibition” value was 10.8%.
On the same count and under the same terms, the same measure for `CC(C)CN1CCCC2(CCN(C(=O)c3ccncc3)CC2)C1`: -28.7%.
Turning to `CC(C)C(=O)N1C2CCC1CC(O)(c1ccc(F)cc1)C2` (stereo unspecified), the “activity, negative = inhibition” value was -8.36%.
Consider `CCN1CCN(c2ccc(NC(=O)C(C)C)cc2Cl)CC1`, for which the “activity, negative = inhibition” value is -14.2%.
For the compound `O=C1CC[C@]2(O)[C@H]3Cc4ccc(O)c5c4[C@@]2(CCN3CC2CC2)[C@@H]1O5`, the activity, negative = inhibition is 24.4% [at 25.6 µM].
Turning to `O=C(O)Cc1cccnc1C(=O)O`, the “activity, negative = inhibition” value was -11.6%.
As for `O=c1cc(-c2ccc(O)cc2)oc2c([C@H]3O[C@@H](CO)[C@@H](O)[C@@H](O)[C@@H]3O)c(O)cc(O)c12`, the activity, negative = inhibition is -15% [at 25.6 µM].
On to `CCCCC/C=C\C/C=C\C/C=C\C/C=C\CCCC(=O)NCC(=O)O`, for which the “activity, negative = inhibition” value is -23.5%.
